# Measurements as given in the supplement of paper PMC8728848.
# This is one part of a sample in which the strongest signals are shown more often than they occur.
# How the values were obtained:
# Experiment in all cases: glycan array binding signal (z-score within array); higher = stronger binding
# Conditions in all cases: glycan notation: IUPAC condensed, linker removed
# [1] = target: Gal(b1-4)GlcNAc(b1-3)Gal(b1-4)GlcNAc(b1-3)Gal(b1-4)GlcNAc(b1-2)Man(a1-3)[Gal(b1-4)GlcNAc(b1-3)Gal(b1-4)GlcNAc(b1-3)Gal(b1-4)GlcNAc(b1-2)Man(a1-6)]Man(b1-4)GlcNAc(b1-4)[Fuc(a1-6)]GlcNAc
# Summary of the method: (§1)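 Glycan array data were curated from 3228 arrays in the Consortium for Functional Glycomics database and kept only where the protein sequence was available. Glycan names were converted to IUPAC-condensed notation, and columns mapping to the same glycan were averaged. The binding signal is a within-array Z-score, averaged across arrays of the same protein sequence at different concentrations or buffers and across linkers. Negative Z-scores can be read as non-binding.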
# [2] = target: Gal(b1-4)GlcNAc(b1-3)[Gal(b1-4)GlcNAc(b1-6)]Gal(b1-4)GlcNAc
# Summary of the method: as §1
# Gal3S6S(b1-4)GlcNAc = target: Gal3S6S(b1-4)GlcNAc
# Summary of the method: as §1
# [3] = target: GalNAc(a1-3)GalNAc(b1-3)Gal(a1-4)Gal(b1-4)Glc
# Summary of the method: as §1
# [4] = target: GalNAc(b1-4)GlcNAc(b1-2)Man(a1-3)[GalNAc(b1-4)GlcNAc(b1-2)Man(a1-6)]Man(b1-4)GlcNAc(b1-4)GlcNAc
# Summary of the method: as §1
# [5] = target: GalNAc(b1-4)GlcNAc(b1-3)GalNAc(b1-4)GlcNAc
# Summary of the method: as §1
# GalNAc(b1-4)GlcNAc6S = target: GalNAc(b1-4)GlcNAc6S
# Summary of the method: as §1
# GalNAc3S(b1-4)GlcNAc = target: GalNAc3S(b1-4)GlcNAc
# Summary of the method: as §1
# GlcA(b1-3)GlcNAc = target: GlcA(b1-3)GlcNAc
# Summary of the method: as §1
# [6] = target: GlcNAc(a1-3)Gal(b1-4)GlcNAc
# Summary of the method: as §1
# [7] = target: GlcNAc(b1-2)Gal(b1-3)GalNAc
# Summary of the method: as §1
# [8] = target: GlcNAc(b1-2)Man(a1-3)[GlcNAc(b1-4)][GlcNAc(b1-2)Man(a1-6)]Man(b1-4)GlcNAc(b1-4)[Fuc(a1-6)]GlcNAc
# Summary of the method: as §1
# [9] = target: GlcNAc(b1-3)Gal(b1-4)GlcNAc(b1-3)Gal(b1-4)GlcNAc
# Summary of the method: as §1
# [10] = target: GlcNAc(b1-3)Gal(b1-4)GlcNAc(b1-3)Gal(b1-4)GlcNAc(b1-2)Man(a1-3)[GlcNAc(b1-3)Gal(b1-4)GlcNAc(b1-3)Gal(b1-4)GlcNAc(b1-2)Man(a1-6)]Man(b1-4)GlcNAc(b1-4)GlcNAc
# Summary of the method: as §1
# [11] = target: GlcNAc(b1-3)Gal(b1-4)GlcNAc(b1-3)Gal(b1-4)GlcNAc(b1-2)[GlcNAc(b1-3)Gal(b1-4)GlcNAc(b1-3)Gal(b1-4)GlcNAc(b1-6)]Man(a1-6)[GlcNAc(b1-3)Gal(b1-4)GlcNAc(b1-3)Gal(b1-4)GlcNAc(b1-2)Man(a1-3)]Man(b1-4)GlcNAc(b1-4)[Fuc(a1-6)]GlcNAc
# Summary of the method: as §1
# [12] = target: GlcNAc(b1-3)Gal(b1-4)GlcNAc(b1-3)Gal(b1-4)GlcNAc(b1-3)Gal(b1-4)GlcNAc(b1-2)[GlcNAc(b1-3)Gal(b1-4)GlcNAc(b1-3)Gal(b1-4)GlcNAc(b1-3)Gal(b1-4)GlcNAc(b1-6)]Man(a1-6)[GlcNAc(b1-3)Gal(b1-4)GlcNAc(b1-3)Gal(b1-4)GlcNAc(b1-3)Gal(b1-4)GlcNAc(b1-2)Man(a1-3)]Man(b1-4)GlcNAc(b1-4)[Fuc(a1-6)]GlcNAc
# Summary of the method: as §1
# [13] = target: Neu5Ac(a2-3)Gal(b1-3)GalNAc(b1-3)Gal(a1-4)Gal(b1-4)Glc
# Summary of the method: as §1
# [14] = target: Neu5Ac(a2-3)Gal(b1-4)GlcNAc(b1-2)[Neu5Ac(a2-3)Gal(b1-4)GlcNAc(b1-6)]Man(a1-6)[Neu5Ac(a2-3)Gal(b1-4)GlcNAc(b1-2)Man(a1-3)][GlcNAc(b1-4)]Man(b1-4)GlcNAc(b1-4)GlcNAc
# Summary of the method: as §1
# [15] = target: Neu5Ac(a2-3)Gal(b1-4)GlcNAc(b1-3)Gal(b1-3)GlcNAc
# Summary of the method: as §1
# [16] = target: Neu5Ac(a2-3)Gal(b1-4)[Fuc(a1-3)]GlcNAc
# Summary of the method: as §1
# [17] = target: Neu5Ac(a2-3)Gal(b1-4)[Fuc(a1-3)]GlcNAc(b1-3)GalNAc
# Summary of the method: as §1
# [18] = target: Neu5Ac(a2-6)Gal(b1-4)GlcNAc(b1-2)Man(a1-3)Man(b1-4)GlcNAc(b1-4)GlcNAc
# Summary of the method: as §1
# [19] = target: Neu5Ac(a2-6)Gal(b1-4)GlcNAc(b1-2)Man(a1-3)[GlcNAc(b1-4)][Neu5Ac(a2-6)Gal(b1-4)GlcNAc(b1-2)Man(a1-6)]Man(b1-4)GlcNAc(b1-4)GlcNAc
# Summary of the method: as §1
# [20] = target: Neu5Ac(a2-6)Gal(b1-4)GlcNAc(b1-2)Man(a1-3)[Neu5Ac(a2-6)Gal(b1-4)GlcNAc(b1-2)Man(a1-6)]Man(b1-4)GlcNAc(b1-4)GlcNAc
# Summary of the method: as §1
# [21] = target: Neu5Ac(a2-6)Gal(b1-4)GlcNAc(b1-2)Man(a1-3)[Neu5Ac(a2-6)Gal(b1-4)GlcNAc(b1-2)Man(a1-6)]Man(b1-4)GlcNAc(b1-4)[Fuc(a1-6)]GlcNAc
# Summary of the method: as §1
# [22] = target: Neu5Ac(b2-6)Gal(b1-4)GlcNAc
# Summary of the method: as §1
# [23] = target: Neu5Gc(a2-6)Gal(b1-4)GlcNAc
# Summary of the method: as §1
# [24] = target: Neu5Gc(a2-8)Neu5Gc(a2-3)Gal(b1-4)GlcNAc
# Summary of the method: as §1
binder,measurement,setting,value
"SUN4 (Saccharomyces cerevisiae), P53616 (protein) MGSSHHHHHHSSGLVPRGSHNGSIYGDLADFSGPYEKFEDGTIPCGQFPSGQGVIPISWLDEGGWSGVENTDTSTGGSCKEGSYCSYACQPGMSKTQWPSDQPSDGRSIGGLLCKDGYLYRSNTDTDYLCEWGVDAAYVVSELSNDVAICRTDYPGTENMVIPTYVQAGDSLPLTVVDQDTYYTWQGLKTSAQYYVNNAGISVEDACVWGSSSSGVGNWAPLNFGAGSSDGVAYLSLIPNPNNGNALNFNVKIVAADDSSTVNGECIYENGSFSGGSDGCTVSVTAGKAKFVLYN",glycan array binding signal (z-score),[1],2.9
same,glycan array binding signal (z-score),[2],-1.28
same,glycan array binding signal (z-score),Gal3S6S(b1-4)GlcNAc,2.2
same,glycan array binding signal (z-score),[3],-0.199
same,glycan array binding signal (z-score),[4],4.51
same,glycan array binding signal (z-score),[5],-0.309
same,glycan array binding signal (z-score),GalNAc(b1-4)GlcNAc6S,0.149
same,glycan array binding signal (z-score),GalNAc3S(b1-4)GlcNAc,1.87
same,glycan array binding signal (z-score),GlcA(b1-3)GlcNAc,-0.127
same,glycan array binding signal (z-score),[6],0.414
same,glycan array binding signal (z-score),[7],0.963
same,glycan array binding signal (z-score),[8],-0.555
same,glycan array binding signal (z-score),[9],0.244
same,glycan array binding signal (z-score),[10],0.121
same,glycan array binding signal (z-score),[11],1.97
same,glycan array binding signal (z-score),[12],1.86
same,glycan array binding signal (z-score),[13],0.263
same,glycan array binding signal (z-score),[14],-0.391
same,glycan array binding signal (z-score),[15],-0.71
same,glycan array binding signal (z-score),[16],-0.661
same,glycan array binding signal (z-score),[17],1.91
same,glycan array binding signal (z-score),[18],-0.036
same,glycan array binding signal (z-score),[19],0.646
same,glycan array binding signal (z-score),[20],0.023
same,glycan array binding signal (z-score),[21],0.827
same,glycan array binding signal (z-score),[22],-0.182
same,glycan array binding signal (z-score),[23],-0.424
same,glycan array binding signal (z-score),[24],-0.415
